Data on eight molecules can be found in PubChem BioAssay (NCI).

Test systems include HCT-15 colon; HT29 colon; SNB-75 CNS; SNB-19 CNS; U251 CNS; PC-3 prostate; SK-MEL-5 melanoma; UACC-62 melanoma; LOX IMVI melanoma; SK-MEL-28 melanoma; SK-MEL-2 melanoma; EKVX NSCLC; SN12C renal; UO-31 renal; ACHN renal; A498 renal; CCRF-CEM leukemia; MOLT-4 leukemia; CAKI-1 renal.
Common to all, as to experiment: NCI-60 one-dose screen, 48 h (100 = growth as untreated, 0 = no growth, -100 = all killed)
What all share (conditions): 10 µM unless noted

About 83,000 compounds went through this panel and 20% of them were active in at least one assay; those are over-represented in the sample as a whole.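 96-well plates, one dose, 48 hours. Percent growth reported; active if below 10.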 A number with no mark means an inactive call. Active and inactive are the calls of the source.

As to `COc1cnc2c(c1)C(=O)c1c-2n(CCCN2CCC(O)CC2)c(=O)c2cc(F)ccc12`, the growth was 7.5% (active) in the experiment with HCT-15 colon; -20.6% (active) in the experiment with HT29 colon; -16.9% (active) with SNB-75 CNS; 14% in the experiment on SNB-19 CNS; -28.4% (active) with U251 CNS; 3.1% (active) with PC-3 prostate. Moreover, the growth in the experiment with SK-MEL-5 melanoma was -98.9% (active); with UACC-62 melanoma it was -40.8% (active); in the experiment on LOX IMVI melanoma, -70.3% (active); with SK-MEL-28 melanoma it was 13.2%; in the experiment with SK-MEL-2 melanoma it was 3.49% (active); with EKVX NSCLC, 2.5% (active). The growth with SN12C renal was 9.71% (active); in the experiment on UO-31 renal, -89.4% (active); in the experiment on ACHN renal it was -58% (active); with A498 renal, -87.9% (active); in the experiment with CCRF-CEM leukemia, -2.05% (active); with MOLT-4 leukemia, -19.2% (active).
As to `COc1ccc(-c2cc(-c3nnc(SCC(=O)Nc4ccc(C(C)=O)cc4)n3-c3ccccc3)c3ccccc3n2)cc1OC`, the growth was 102% in the experiment with HCT-15 colon; 94.7% in the experiment with HT29 colon; 102% in the experiment with SNB-75 CNS; 113% with SNB-19 CNS; 101% with U251 CNS; 98.7% with PC-3 prostate. In addition, the growth in the experiment with SK-MEL-5 melanoma was 109%; with UACC-62 melanoma it was 111%; in the experiment on LOX IMVI melanoma, 98.1%; with SK-MEL-28 melanoma it was 113%; in the experiment with SK-MEL-2 melanoma, 97.9%; in the experiment with EKVX NSCLC, 97.7%. For the same molecule, the growth is 110% in the experiment with SN12C renal; 85.3% with UO-31 renal; 108% in the experiment on ACHN renal; 114% with A498 renal; 104% in the experiment on CCRF-CEM leukemia; 107% in the experiment on MOLT-4 leukemia.
For `CN1CCN(c2nc3scc(-c4ccccc4)c3c(=O)[nH]2)CC1`, the growth with HCT-15 colon is 104%; with HT29 colon, 96.7%; in the experiment with SNB-75 CNS, 88.4%; with SNB-19 CNS, 96.5%; with U251 CNS, 99.4%; in the experiment on PC-3 prostate it was 92.9%. For the same molecule, the growth was 96.7% in the experiment on SK-MEL-5 melanoma; 94.2% in the experiment with UACC-62 melanoma; 95.9% with LOX IMVI melanoma; 104% with SK-MEL-28 melanoma; 104% in the experiment on SK-MEL-2 melanoma; 90.3% in the experiment with EKVX NSCLC. Besides, the growth was 100% in the experiment on SN12C renal; 81.4% in the experiment with UO-31 renal; 107% with ACHN renal; 91% with A498 renal; 103% with CCRF-CEM leukemia; 95.5% in the experiment on MOLT-4 leukemia.
Regarding `COc1cc(/C=C2\SC(N3CCCCC3)=NC2=O)ccc1OCCCCCCOc1ccc(/C=C2\SC(N3CCCCC3)=NC2=O)cc1OC`, the growth was 25.5% in the experiment with HCT-15 colon; -13.8% (active) in the experiment with HT29 colon; 18.8% in the experiment on SNB-75 CNS; 44% in the experiment on SNB-19 CNS; -3.37% (active) with U251 CNS; 34% in the experiment on PC-3 prostate. Also, the growth in the experiment with SK-MEL-5 melanoma was 10.3%; in the experiment on UACC-62 melanoma, 17.6%; in the experiment on LOX IMVI melanoma, -44.7% (active); with SK-MEL-28 melanoma it was 12.7%; in the experiment with SK-MEL-2 melanoma, 2.01% (active); in the experiment on EKVX NSCLC, 31.4%. Besides, the growth is 25.3% in the experiment with SN12C renal; 33.5% with UO-31 renal; 23.1% with ACHN renal; 4.5% (active) with CAKI-1 renal; 7.57% (active) with A498 renal; 1.05% (active) in the experiment with CCRF-CEM leukemia. Moreover, the growth in the experiment with MOLT-4 leukemia was 7.46% (active).
On to `CCNCCCn1c2c(c3ccc(F)cc3c1=O)C(=O)c1cc(OC)cnc1-2`, for which the growth in the experiment on HCT-15 colon was 2.25% (active); in the experiment with HT29 colon, -14.9% (active); in the experiment with SNB-75 CNS, -18.2% (active); in the experiment on SNB-19 CNS it was 12.1%; with U251 CNS it was -25.8% (active); in the experiment with PC-3 prostate, -3.56% (active). The growth with SK-MEL-5 melanoma was -99.1% (active); in the experiment with UACC-62 melanoma, -34.5% (active); in the experiment on LOX IMVI melanoma it was -64.9% (active); in the experiment with SK-MEL-28 melanoma, 8.91% (active); in the experiment on SK-MEL-2 melanoma, -3.1% (active); in the experiment on EKVX NSCLC it was -14.4% (active). The growth with SN12C renal is 1.58% (active); with UO-31 renal, -90.7% (active); in the experiment with ACHN renal, -47.5% (active); in the experiment with A498 renal it was -91.2% (active); in the experiment with CCRF-CEM leukemia, 1.07% (active); in the experiment on MOLT-4 leukemia it was -15.6% (active).
Turning to `COc1cccc2c1C(=O)c1c(O)c3c(c(O)c1C2=O)C[C@@](O)(C(C)=O)C[C@@H]3O[C@H]1C[C@H](N)[C@H](O)[C@H](C)O1`, the growth in the experiment on HCT-15 colon is 7.88% (active); in the experiment on HT29 colon, -13.5% (active); in the experiment on SNB-75 CNS, -91.4% (active); in the experiment with SNB-19 CNS, 2.11% (active); in the experiment on U251 CNS, 0.281% (active); in the experiment on PC-3 prostate, -26.3% (active). Also, the growth with SK-MEL-5 melanoma was -100% (active); in the experiment on UACC-62 melanoma it was -65.8% (active); in the experiment on LOX IMVI melanoma, -35% (active); with SK-MEL-28 melanoma, -44.5% (active); with SK-MEL-2 melanoma it was -82% (active); in the experiment with EKVX NSCLC, -25% (active). Also, the growth in the experiment with SN12C renal was 4.49% (active); in the experiment with UO-31 renal it was -64.7% (active); in the experiment with ACHN renal it was -23.1% (active); in the experiment with CAKI-1 renal, -29.4% (active); with CCRF-CEM leukemia, -25.1% (active); with MOLT-4 leukemia it was -17.8% (active).
For `CC(C)Sc1nc(-c2ccc(Br)cc2)c(C#N)c(N2CCCCC2)n1`, the growth is 96.2% in the experiment with HCT-15 colon; 94.5% in the experiment on HT29 colon; 99.4% in the experiment with SNB-75 CNS; 105% in the experiment on SNB-19 CNS; 99.9% with U251 CNS; 97.5% with PC-3 prostate. Also, the growth with SK-MEL-5 melanoma was 101%; in the experiment on UACC-62 melanoma it was 82.6%; in the experiment with LOX IMVI melanoma, 108%; in the experiment with SK-MEL-28 melanoma, 105%; in the experiment with SK-MEL-2 melanoma, 108%; with EKVX NSCLC it was 93.3%. Moreover, the growth is 94.3% in the experiment with SN12C renal; 95.3% with UO-31 renal; 101% in the experiment with ACHN renal; 95.9% in the experiment on CAKI-1 renal; 83.8% in the experiment with A498 renal; 95.2% in the experiment with CCRF-CEM leukemia. Besides, in the experiment with MOLT-4 leukemia, the growth was 110%.
Consider `COc1cnc2c(c1)C(=O)c1c-2n(CCCN2CCNCC2)c(=O)c2cc(F)ccc12`, for which the growth was 2.48% (active) with HCT-15 colon; -42.1% (active) in the experiment on HT29 colon; -7.98% (active) with SNB-75 CNS; 18.3% with SNB-19 CNS; 2.03% (active) in the experiment on U251 CNS; 22.8% in the experiment with PC-3 prostate. The growth was -88.5% (active) in the experiment on SK-MEL-5 melanoma; -0.448% (active) in the experiment with UACC-62 melanoma; -86.8% (active) in the experiment on LOX IMVI melanoma; -60.5% (active) with SK-MEL-28 melanoma; -17.1% (active) with SK-MEL-2 melanoma; 18.7% in the experiment on EKVX NSCLC. The growth is 7.67% (active) in the experiment with SN12C renal; -50.1% (active) with UO-31 renal; -78.1% (active) with ACHN renal; -25.7% (active) in the experiment on A498 renal; -1.3% (active) in the experiment on CCRF-CEM leukemia; -16.2% (active) in the experiment with MOLT-4 leukemia.
